Key:
Assay in all cases: phenotypically active (imaging signature differs from DMSO and reproducible) at any of 0.3-9 uM (binary (1 = active, 0 = inactive)); higher = active
Settings in all cases: treatment time: 24 h
A549-ACTB-RAB5A = system: A549-ACTB-RAB5A
Summary of the method: (§1)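 Fifteen reporter lines derived from A549, HepG2 and WPMY1 cells by gene editing, carrying BFP for segmentation plus GFP and RFP/FusionRed markers, were exposed to 0.3, 1, 3 or 9 µM for 24 h in four wells each and imaged live. Live-cell features from each well were normalised to solvent control wells. A well set counted as deviating when ≥3 of 4 wells lay beyond the 95th percentile of control Euclidean distances, and as reproducible when the median replicate Pearson correlation exceeded the 95th percentile of non-replicates. Phenotypic activity was assigned only when both criteria were met.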

A549-CANX-COX4 = system: A549-CANX-COX4
Summary of the method: as §1

A549-GM130-SQSTM1 = system: A549-GM130-SQSTM1
Summary of the method: as §1

A549-TP53BP1-CLTA = system: A549-TP53BP1-CLTA
Summary of the method: as §1

A549-TUBA1B-RELA = system: A549-TUBA1B-RELA
Summary of the method: as §1

HepG2-ACTB-RAB5A = system: HepG2-ACTB-RAB5A
Summary of the method: as §1

HepG2-CANX-COX4 = system: HepG2-CANX-COX4
Summary of the method: as §1

HepG2-GM130-SQSTM1 = system: HepG2-GM130-SQSTM1
Summary of the method: as §1

HepG2-TP53BP1-CLTA = system: HepG2-TP53BP1-CLTA
Summary of the method: as §1

HepG2-TUBA1B-RELA = system: HepG2-TUBA1B-RELA
Summary of the method: as §1

WPMY1-ACTB-RAB5A = system: WPMY1-ACTB-RAB5A
Summary of the method: as §1

WPMY1-CANX-COX4 = system: WPMY1-CANX-COX4
Summary of the method: as §1

WPMY1-GM130-SQSTM1 = system: WPMY1-GM130-SQSTM1
Summary of the method: as §1

WPMY1-TP53BP1-CLTA = system: WPMY1-TP53BP1-CLTA
Summary of the method: as §1

WPMY1-TUBA1B-RELA = system: WPMY1-TUBA1B-RELA
Summary of the method: as §1

Measured: phenotypically active

NS(=O)(=O)c1cc2c(cc1Cl)NC(C(Cl)Cl)NS2(=O)=O (stereo not given) [trichlormethiazide]
inactive: A549-ACTB-RAB5A 0 | A549-CANX-COX4 0 | A549-GM130-SQSTM1 0 | A549-TP53BP1-CLTA 0 | A549-TUBA1B-RELA 0 | HepG2-ACTB-RAB5A 0 | HepG2-CANX-COX4 0 | HepG2-GM130-SQSTM1 0 | HepG2-TP53BP1-CLTA 0 | HepG2-TUBA1B-RELA 0 | WPMY1-ACTB-RAB5A 0 | WPMY1-CANX-COX4 0 | WPMY1-GM130-SQSTM1 0 | WPMY1-TP53BP1-CLTA 0 | WPMY1-TUBA1B-RELA 0

Cc1nc(=O)c2c([nH]1)CCSC2
inactive: A549-ACTB-RAB5A 0 | A549-CANX-COX4 0 | A549-GM130-SQSTM1 0 | A549-TP53BP1-CLTA 0 | A549-TUBA1B-RELA 0 | HepG2-ACTB-RAB5A 0 | HepG2-CANX-COX4 0 | HepG2-GM130-SQSTM1 0 | HepG2-TP53BP1-CLTA 0 | HepG2-TUBA1B-RELA 0 | WPMY1-ACTB-RAB5A 0 | WPMY1-CANX-COX4 0 | WPMY1-GM130-SQSTM1 0 | WPMY1-TP53BP1-CLTA 0 | WPMY1-TUBA1B-RELA 0

N=C(N)NC(=O)Cc1c(Cl)cccc1Cl [guanfacine]
inactive: A549-ACTB-RAB5A 0 | A549-CANX-COX4 0 | A549-GM130-SQSTM1 0 | A549-TP53BP1-CLTA 0 | A549-TUBA1B-RELA 0 | HepG2-ACTB-RAB5A 0 | HepG2-CANX-COX4 0 | HepG2-GM130-SQSTM1 0 | HepG2-TP53BP1-CLTA 0 | HepG2-TUBA1B-RELA 0 | WPMY1-ACTB-RAB5A 0 | WPMY1-CANX-COX4 0 | WPMY1-GM130-SQSTM1 0 | WPMY1-TP53BP1-CLTA 0 | WPMY1-TUBA1B-RELA 0

Cc1ccccc1C(OCCN(C)C)c1ccccc1 (stereo not given) [orphenadrine]
inactive: A549-ACTB-RAB5A 0 | A549-CANX-COX4 0 | A549-GM130-SQSTM1 0 | A549-TP53BP1-CLTA 0 | A549-TUBA1B-RELA 0 | HepG2-ACTB-RAB5A 0 | HepG2-CANX-COX4 0 | HepG2-GM130-SQSTM1 0 | HepG2-TP53BP1-CLTA 0 | HepG2-TUBA1B-RELA 0 | WPMY1-ACTB-RAB5A 0 | WPMY1-CANX-COX4 0 | WPMY1-GM130-SQSTM1 0 | WPMY1-TP53BP1-CLTA 0 | WPMY1-TUBA1B-RELA 0

NS(=O)(=O)c1cc(Cl)c(Cl)c(S(N)(=O)=O)c1 [diclofenamide]
inactive: A549-ACTB-RAB5A 0 | A549-CANX-COX4 0 | A549-GM130-SQSTM1 0 | A549-TP53BP1-CLTA 0 | A549-TUBA1B-RELA 0 | HepG2-ACTB-RAB5A 0 | HepG2-CANX-COX4 0 | HepG2-GM130-SQSTM1 0 | HepG2-TP53BP1-CLTA 0 | HepG2-TUBA1B-RELA 0 | WPMY1-ACTB-RAB5A 0 | WPMY1-CANX-COX4 0 | WPMY1-GM130-SQSTM1 0 | WPMY1-TP53BP1-CLTA 0 | WPMY1-TUBA1B-RELA 0

CNC(=O)COC(=O)N1CCC(CCc2ccc(Cl)cc2)CC1
inactive: A549-ACTB-RAB5A 0 | A549-CANX-COX4 0 | A549-GM130-SQSTM1 0 | A549-TP53BP1-CLTA 0 | A549-TUBA1B-RELA 0 | HepG2-ACTB-RAB5A 0 | HepG2-CANX-COX4 0 | HepG2-GM130-SQSTM1 0 | HepG2-TP53BP1-CLTA 0 | HepG2-TUBA1B-RELA 0 | WPMY1-ACTB-RAB5A 0 | WPMY1-CANX-COX4 0 | WPMY1-GM130-SQSTM1 0 | WPMY1-TP53BP1-CLTA 0 | WPMY1-TUBA1B-RELA 0

CNNCc1ccc(C(=O)NC(C)C)cc1 [procarbazine]
inactive: A549-ACTB-RAB5A 0 | A549-CANX-COX4 0 | A549-GM130-SQSTM1 0 | A549-TP53BP1-CLTA 0 | A549-TUBA1B-RELA 0 | HepG2-ACTB-RAB5A 0 | HepG2-CANX-COX4 0 | HepG2-GM130-SQSTM1 0 | HepG2-TP53BP1-CLTA 0 | HepG2-TUBA1B-RELA 0 | WPMY1-ACTB-RAB5A 0 | WPMY1-CANX-COX4 0 | WPMY1-GM130-SQSTM1 0 | WPMY1-TP53BP1-CLTA 0 | WPMY1-TUBA1B-RELA 0

CC1=NN(c2ccc(C(=O)O)cc2)C(=O)/C1=C\c1ccc(-c2cc(C)c(C)cc2[N+](=O)[O-])o1
inactive: A549-ACTB-RAB5A 0 | A549-CANX-COX4 0 | A549-GM130-SQSTM1 0 | A549-TP53BP1-CLTA 0 | A549-TUBA1B-RELA 0 | HepG2-ACTB-RAB5A 0 | HepG2-CANX-COX4 0 | HepG2-GM130-SQSTM1 0 | HepG2-TP53BP1-CLTA 0 | HepG2-TUBA1B-RELA 0 | WPMY1-ACTB-RAB5A 0 | WPMY1-CANX-COX4 0 | WPMY1-GM130-SQSTM1 0 | WPMY1-TP53BP1-CLTA 0 | WPMY1-TUBA1B-RELA 0

Cc1ccc(-c2cc(C(F)(F)F)nn2-c2ccc(S(N)(=O)=O)cc2)cc1 [celecoxib]
inactive: A549-ACTB-RAB5A 0 | A549-CANX-COX4 0 | A549-GM130-SQSTM1 0 | A549-TP53BP1-CLTA 0 | A549-TUBA1B-RELA 0 | HepG2-ACTB-RAB5A 0 | HepG2-CANX-COX4 0 | HepG2-GM130-SQSTM1 0 | HepG2-TP53BP1-CLTA 0 | HepG2-TUBA1B-RELA 0 | WPMY1-ACTB-RAB5A 0 | WPMY1-CANX-COX4 0 | WPMY1-GM130-SQSTM1 0 | WPMY1-TP53BP1-CLTA 0 | WPMY1-TUBA1B-RELA 0

CC(=O)O[C@H]1C[C@@H]2CC[C@@H]3[C@H](CC[C@@]4(C)[C@H]3C[C@H]([N+]3(C)CCCCC3)[C@@H]4OC(C)=O)[C@@]2(C)C[C@@H]1N1CCCCC1 [vecuronium]
inactive: A549-ACTB-RAB5A 0 | A549-CANX-COX4 0 | A549-GM130-SQSTM1 0 | A549-TP53BP1-CLTA 0 | A549-TUBA1B-RELA 0 | HepG2-ACTB-RAB5A 0 | HepG2-CANX-COX4 0 | HepG2-GM130-SQSTM1 0 | HepG2-TP53BP1-CLTA 0 | HepG2-TUBA1B-RELA 0 | WPMY1-ACTB-RAB5A 0 | WPMY1-CANX-COX4 0 | WPMY1-GM130-SQSTM1 0 | WPMY1-TP53BP1-CLTA 0 | WPMY1-TUBA1B-RELA 0

CCc1c(C)[nH]c2c1C(=O)C(CN1CCOCC1)CC2 (stereo not given) [molindone]
inactive: A549-ACTB-RAB5A 0 | A549-CANX-COX4 0 | A549-GM130-SQSTM1 0 | A549-TP53BP1-CLTA 0 | A549-TUBA1B-RELA 0 | HepG2-ACTB-RAB5A 0 | HepG2-CANX-COX4 0 | HepG2-GM130-SQSTM1 0 | HepG2-TP53BP1-CLTA 0 | HepG2-TUBA1B-RELA 0 | WPMY1-ACTB-RAB5A 0 | WPMY1-CANX-COX4 0 | WPMY1-GM130-SQSTM1 0 | WPMY1-TP53BP1-CLTA 0 | WPMY1-TUBA1B-RELA 0

— the supplement of paper PMC7411054
